PHOSPHO1 block = PubChem AID 1565 | Phosphoethanolamine/phosphocholine phosphatase (Homo sapiens), Q8TCT1 | recombinant PHOSPHO1, absorbance phosphatase assay | inhibition, % at 13.3 µM | 290,000 tested, 1.1% active; in the data active means inhibition above about 60%
Platelet DG rel = inhibitors of platelet dense granule secretion, primary screen, cell-based, MLPCN, human platelets. human platelet-rich plasma, SFLLRN dense granule ATP release, luminescence. inhibition, %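 (compounds screened at 7.5 µM in platelet-rich plasma)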. 300,000 tested, 0.22% active. AID 1663, 2009;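 active means mean replicate score, as percent of positive control, at or above 50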
WT yeast gro inh = growth inhibition of WT strain, primary screen, mitochondrial fusion inhibitor project, WT and mutant strains, chemical genetic; 190,000 tested, 2.1% active; inhibition, % at 10 µM; AID 1362, 2008; mitochondrial fusion phenotypic screen; in the data active means inhibition above about 58%; tested in S. cerevisiae
SKKanGAS inh = S. pyogenes SKKanGAS growth inhibitors in kanamycin, primary screen, streptokinase expression inhibitor project, SKKanGAS strain, BacTiter-Glo luminescence. 6 h. inhibition, % at 7.5 µM. 300,000 tested, 1.3% active;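 active means mean replicate score, as percent of positive control median, at least 50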;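 further: strain carries kanamycin resistance gene driven by streptokinase promoter and grows in 40 µg/ml kanamycin; loss of luminescence reflects streptokinase promoter inhibition or plain growth inhibition; 0% = median of DMSO wells and 100% = positive control at its reference dose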
Rtt109 HAT inh = inhibitors of C. albicans Rtt109/Vps75 HAT, primary screen, biochemical, ThioGlo CoA-SH fluorescence, plate reader | inhibition, % at 34.9 µM | AID 540336, 2011 | 330,000 tested, 0.16% active | Histone acetyltransferase RTT109 (Candida albicans (strain SC5314 / ATCC MYA-2876)), … | purified Rtt109/Vps75, 4 h;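 active means inhibition of at least 50% in every replicate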
Target sequence (Q5AAJ8 whole entry, looked up): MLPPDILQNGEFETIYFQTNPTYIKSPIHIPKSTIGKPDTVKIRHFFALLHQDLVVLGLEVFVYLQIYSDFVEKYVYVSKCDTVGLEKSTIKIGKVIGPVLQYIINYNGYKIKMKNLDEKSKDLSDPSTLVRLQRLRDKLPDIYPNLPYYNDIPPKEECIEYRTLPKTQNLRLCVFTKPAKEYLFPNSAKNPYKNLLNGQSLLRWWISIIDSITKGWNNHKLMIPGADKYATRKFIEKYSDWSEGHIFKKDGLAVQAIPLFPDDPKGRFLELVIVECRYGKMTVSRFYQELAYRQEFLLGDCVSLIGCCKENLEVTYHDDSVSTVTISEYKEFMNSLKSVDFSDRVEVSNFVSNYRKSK
TPT1 inh = Candida albicans TPT1 enzyme inhibitors, primary screen, biochemical, fluorescence polarization; tRNA 2'-phosphotransferase TPT1 (Candida albicans SC5314); 300,000 tested, 0.81% active; inhibition, % at 5 µM; recombinant caTPT1, FP RNA substrate dephosphorylation; AID 1962, 2009;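 active means inhibition above the mean of all tested compounds plus 3 SD, set per screening campaign, cut at about 24% in these data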;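 further: plate controls were DMSO alone for no effect and ferristatin control at 100 nM for full effect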
TPT1 inh confirm = Candida albicans TPT1 inhibitors, confirmation, biochemical, fluorescence polarization, triplicate | shares compounds with TPT1 inh | inhibition, % at 5 µM | recombinant caTPT1, RNase T1 coupled | 2,400 tested, 74% active;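 active means inhibition above the primary screen limit, the mean inhibition of all tested compounds plus 3 SD, cut at about 25% in these data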
RNase T1 inh = RNase T1 inhibitors, counter-screen for TPT1 inhibitor project, biochemical, fluorescence polarization. 2,400 tested, 83% active. inhibition, % at 5 µM. shares compounds with TPT1 inh. AID 2153, 2009. RNase T1 cleavage, 1536-well;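 active means inhibition above the solvent-only control well mean plus 3 SD, limit set per screening run, cut at about 23% in these data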;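 further: plate controls were DMSO wells with enzyme for no effect and wells without RNase T1 for full effect; inhibitors block cleavage so intact labeled substrate keeps polarization high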
Target sequence (P00651 whole entry, looked up): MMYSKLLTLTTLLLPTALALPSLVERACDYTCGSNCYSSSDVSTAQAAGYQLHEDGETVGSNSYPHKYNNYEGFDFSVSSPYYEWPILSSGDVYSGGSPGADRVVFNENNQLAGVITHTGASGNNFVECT
Numbers without * were called inactive; nt = not tested or not shown. The list is not random: actives were taken first. Their share in the collection is about 3.9%.

SMILES	PHOSPHO1 block	Platelet DG rel	WT yeast gro inh	SKKanGAS inh	Rtt109 HAT inh	TPT1 inh	TPT1 inh confirm	RNase T1 inh
COc1cccc(CN(C)C(=O)CCc2nnc(-c3ccsc3)o2)c1	20	-3	-4	8	-5	2	nt	nt
Cc1cccnc1NC(=O)c1cccc(S(=O)(=O)N2CCCc3ccccc32)c1	32	4	nt	-5	7	2	nt	nt
CCC1(CC)NC(=O)N(CC(=O)OC(C)C(=O)Nc2ccccc2OC)C1=O (centres undefined)	nt	4	nt	1	-5	-3	nt	nt
CCNC(=O)NC(=O)CSc1ccc(S(=O)(=O)N(C)C2CCCCC2)cn1	nt	nt	nt	nt	0	nt	nt	nt
CCOc1ccc(N2C(=O)CC(Sc3nc(C)cc(C)n3)C2=O)cc1 (centres undefined)	23	-4	-6	-2	46	-2	nt	nt
COc1cc(/C=C/C(=O)c2ccc3c(c2)OCO3)cc(Cl)c1O	32	8	nt	22	26	82*	94*	96*
O=C1NC(=S)N(C(=O)c2ccc(F)cc2)/C1=C/c1ccccc1	-21	0	38	11	-10	110*	108*	116*
Oc1[nH]c2ccccc2c1/C=N/c1nccs1	-7	3	35	-2	3	36*	35*	45*
CC(C)C1Nc2ccc(C(=O)NCCCN3CCOCC3)cc2NC1=O (centres undefined)	19	1	nt	-10	-8	-1	nt	nt
N/C(=N\OC(=O)c1ccc(Cl)c(Cl)c1)c1ccccn1	-5	12	27	-7	7	-2	nt	nt
CCN1c2ccccc2NC2C1C(C(C)=O)C(=O)N2c1ccc(Cl)cc1 (centres undefined)	-10	-2	16	15	-1	60*	76*	85*
O=[N+]([O-])c1ccc(-c2ccc(/C=N/Nc3nc(N4CCCC4)nc(N4CCCC4)n3)o2)cc1	28	-8	31	7	-6	29*	43*	59*
COc1ccccc1N1CCN(C2CCCN(S(=O)(=O)c3ccccc3)C2)CC1 (centres undefined)	53	27	nt	25	27	0	nt	nt
CC(=Nc1ccc(C)cc1C)c1sc2ccccc2c1O	-44	9	79*	22	nt	55*	79*	94*
CC(C)(C)OC(=O)C[C@@H]1C/C=C\C[C@H](CC(=O)NCCO)C(=O)NC[C@H](c2ccccc2)OC1=O	nt	nt	nt	nt	10	nt	nt	nt
CC1(C2CC2)NC(=O)N(CC(=O)N2CCN(S(=O)(=O)c3ccc(F)c(F)c3)CC2)C1=O (centres undefined)	nt	nt	nt	nt	1	nt	nt	nt
O=C(NCc1n[nH]c(=S)n1-c1ccc(Cl)c(Cl)c1)c1ccc(S(=O)(=O)N2CCCCC2)cc1	-128	23	nt	4	7	-4	nt	nt
O=c1oc(/C=C/c2ccc([N+](=O)[O-])s2)nc2ccccc12	nt	9	nt	-1	-6	60*	59*	70*
CCCSc1ncnc2[nH]ncc12	nt	nt	nt	nt	-5	nt	nt	nt
CCOC(=O)C(=Cc1ccc(Br)cc1)C(=O)OCC	42	4	nt	-7	-3	nt	nt	nt
COc1cc(/C=C/C(=O)OCC(=O)Nc2ccc3c(c2)OCCO3)ccc1O	-9	0	-12	1	1	2	nt	nt
CCC(C(=O)NC1CC1)n1nc(C)c2c(C)n(-c3ccc(C)cc3)nc2c1=O (centres undefined)	27	12	nt	-2	12	-4	nt	nt
CCCNC(=O)Cn1c(=O)/c(=C\c2ccc(-c3cccc([N+](=O)[O-])c3)o2)s/c1=C\C(=O)C(C)(C)C	-10	4	1	23	5	50*	-88	-58
CC1CCCN(S(=O)(=O)c2ccc(C(=O)Nc3sc4c(c3C(N)=O)CCN(C)C4)cc2)C1 (centres undefined)	48	-17	nt	1	2	73*	64*	71*
COc1ccc(C(=O)Nc2cc3c(oc2=O)CCCC3=O)cc1	28	-5	6	5	-5	1	nt	nt
SMILES	PHOSPHO1 block	Platelet DG rel	WT yeast gro inh	SKKanGAS inh	Rtt109 HAT inh	TPT1 inh	TPT1 inh confirm	RNase T1 inh
Cc1cc(/C=C2\SC(=S)NC2=O)c(C)n1-c1ccccc1	-48	9	nt	41	nt	73*	69*	83*
CCOc1cc(/C=C2\CCCC(C(=O)C(F)(F)F)=C2O)ccc1O	1	-14	13	-10	8	36*	44*	58*
COc1cc(/C=C(\C#N)C(=O)Nc2ccccn2)ccc1O	6	5	nt	-1	9	34*	57*	63*
CCN(Cc1ccccc1)c1ccc(/C=C(\C#N)c2ccccn2)cc1	-2	8	11	-1	5	67*	46*	50*
O=c1[nH]c2ccccc2nc1/C=C(\O)C1CC1	-22	-12	-7	-5	-5	27*	4	8
NCc1ccccc1CS(=O)(=O)N1CCOCC1	nt	nt	nt	nt	1	nt	nt	nt
Cn1cc(S(=O)(=O)N2CCCC2)cc1C(=O)O	nt	nt	nt	nt	-4	nt	nt	nt
COCCNC(=O)c1c(N)sc2c1CCCC2	11	1	2	2	nt	14	nt	nt
CCOc1cc(/C=C2/SC(=S)N(Cc3ccccc3)C2=O)ccc1O	nt	5	nt	24	1	26*	38*	48*
COc1ccc(OC)c(/C=C2\SC(=S)N(C(C(=O)O)c3ccccc3)C2=O)c1 (centres undefined)	45	-2	nt	12	66*	65*	61*	72*
Cc1nc(SCC(=O)N2CCc3ccccc32)n[nH]1	5	9	4	0	9	-4	nt	nt
Cn1c(N)c(C(=O)CSc2nnc3n2CCCCC3)c(=O)n(C)c1=O	nt	nt	nt	nt	0	nt	nt	nt
Cc1cc(C)n(C2CC(=O)N(c3ccccc3)C2=O)n1 (centres undefined)	-2	4	3	-8	-8	-3	nt	nt
CCOc1ccc(S(=O)(=O)NCCC(=O)Nc2ccncc2)cc1	nt	-1	nt	-29	-5	-1	nt	nt
COCCOC(=O)c1c(C)nc(SCC(=O)Nc2ccc(OC)cc2)c(C#N)c1-c1ccco1	3	2	2	40	-5	1	nt	nt
Cc1sc2nc(CSc3nc4ccccc4c(=O)n3CCCN3CCOCC3)[nH]c(=O)c2c1C	6	-6	13	-5	-4	57*	67*	77*
O=C(O)c1ccccc1NSc1ccccc1[N+](=O)[O-]	-9	-4	7	9	10	-4	nt	nt
